{
  "source": "the supplement of paper PMC13380429",
  "data": [
    {"test_system": "Vero E6 infected with SARS-CoV-2", "test": "morphology score (similarity to uninfected cells); higher = more like uninfected cells", "conditions": "24 h", "values": [
      {"smiles": "C/C(=C\\CNc1ncnc2[nH]cnc12)CO", "note": "[zeatin] (10 µM)", "morphology score": -0.0215},
      {"smiles": "COc1ccc(-c2coc3cc(O)cc(O)c3c2=O)cc1", "note": "[4-methylgenistein] (10 µM)", "morphology score": 0.139},
      {"smiles": "O=C(O[C@@H]1Cc2c(O)cc(O)cc2O[C@@H]1c1ccc(O)c(O)c1)c1cc(O)c(O)c(O)c1", "note": "[epicatechin-gallate-(-)] (10 µM)", "morphology score": 0.106},
      {"smiles": "Cn1cc(-c2ccc(S(=O)(=O)n3ccc(/C=C/C(=O)Nc4ccccc4N)c3)cc2)cn1", "note": "(10 µM)", "morphology score": -0.0742},
      {"smiles": "CC(C)S(=O)(=O)NC[C@H](C)c1ccc(-c2ccc(CCNS(C)(=O)=O)cc2)cc1", "note": "[mibampator] (10 µM)", "morphology score": 0.146},
      {"smiles": "CCOc1ccccc1C(N)=O", "note": "[ethenzamide] (10 µM)", "morphology score": -0.0139},
      {"smiles": "CCOC(=O)Nc1ccc(NCc2ccc(F)cc2)nc1N", "note": "[flupirtine] (10 µM)", "morphology score": 0.0326},
      {"smiles": "CC[C@@H]1Cn2c(c3nc(-c4ccccc4)nc-3n(C)c2=O)N1", "note": "(10 µM)", "morphology score": 0.14},
      {"smiles": "CN(C)CCOC1=Cc2ccccc2Sc2ccc(Cl)cc21", "note": "[zotepine] (0.833333 µM)", "morphology score": 0.061},
      {"smiles": "Fc1ccc(CNc2ncnc3ccc(F)cc23)cc1", "note": "[spautin-1] (10 µM)", "morphology score": -0.0451},
      {"smiles": "CC[C@@H]1C(=O)N(C)c2cnc(Nc3ccc(C(=O)N[C@H]4CC[C@H](N5CCN(CC6CC6)CC5)CC4)cc3OC)nc2N1C(C)C", "note": "[volasertib] (10 µM)", "morphology score": -0.314},
      {"smiles": "O=C(Nc1ccccc1)OCC(CN1CCCCC1)OC(=O)Nc1ccccc1", "note": "(stereo not given) [diperodon] (10 µM)", "morphology score": -0.0894},
      {"smiles": "N#Cc1c(O)c2c(-c3ccc(-c4ccccc4O)cc3)csc2[nH]c1=O", "note": "(10 µM)", "morphology score": 0.0882},
      {"smiles": "NCC1(CC(=O)O)CCCCC1", "note": "[gabapentin] (10 µM)", "morphology score": -0.108},
      {"smiles": "CC(O)(P(=O)(O)O)P(=O)(O)O", "note": "[etidronic-acid] (10 µM)", "morphology score": 0.115},
      {"smiles": "CCCCNc1c(C(=O)OCC)c(C)nc2c1cnn2CC", "note": "[tracazolate] (10 µM)", "morphology score": 0.174},
      {"smiles": "O=C(OC[C@H]1O[C@@H](OC(=O)c2cc(O)c(O)c(OC(=O)c3cc(O)c(O)c(O)c3)c2)[C@H](OC(=O)c2cc(O)c(O)c(OC(=O)c3cc(O)c(O)c(O)c3)c2)[C@@H](OC(=O)c2cc(O)c(O)c(OC(=O)c3cc(O)c(O)c(O)c3)c2)[C@@H]1OC(=O)c1cc(O)c(O)c(OC(=O)c2cc(O)c(O)c(O)c2)c1)c1cc(O)c(O)c(OC(=O)c2cc(O)c(O)c(O)c2)c1", "note": "[tannic-acid] (10 µM)", "morphology score": -0.112},
      {"smiles": "O=C(O)c1ccccc1C(=O)Nc1ccc(-c2ccccc2)cc1", "note": "[kartogenin] (10 µM)", "morphology score": 0.214},
      {"smiles": "COc1ccc(C(=O)/C(Cc2cc(OC)c(OC)c(OC)c2)=C(\\C(=O)O)c2ccc3c(c2)OCO3)cc1", "note": "(10 µM)", "morphology score": 0.489},
      {"smiles": "COc1ccc(S(=O)(=O)Nc2c(C)cc(C)cc2C)cc1", "note": "(10 µM)", "morphology score": 0.217},
      {"smiles": "Nc1ccn([C@@H]2O[C@H](CO)[C@@H](O)[C@@H]2O)c(=O)n1", "note": "[cytarabine] (0.833333 µM)", "morphology score": 0.0731},
      {"smiles": "CC(ONC(=O)c1cc(C(F)(F)F)cc(C(F)(F)F)c1)C(=O)Nc1ccc(Cl)cc1", "note": "(stereo not given) (10 µM)", "morphology score": 0.227},
      {"smiles": "CC[C@H]1OC(=O)[C@@](C)(F)C(=O)[C@H](C)[C@@H](O[C@@H]2O[C@H](C)C[C@H](N(C)C)[C@H]2O)[C@](C)(OC)C[C@@H](C)C(=O)[C@H](C)[C@H]2N(CCCCn3cc(-c4cccc(N)c4)nn3)C(=O)O[C@]12C", "note": "[solithromycin] (10 µM)", "morphology score": 0.351},
      {"smiles": "O=C(CBr)N1CC([N+](=O)[O-])([N+](=O)[O-])C1", "note": "(10 µM)", "morphology score": 0.0284},
      {"smiles": "CN(C)c1ccc2nc3ccc(=[N+](C)C)cc-3sc2c1", "note": "[methylene-blue] (0.833333 µM)", "morphology score": 0.152},
      {"smiles": "NS(=O)(=O)c1ccc(C(=O)O)cc1", "note": "[carzenide] (10 µM)", "morphology score": 0.174},
      {"smiles": "O=C1OC(CN2CCOCC2)CN1/N=C/c1ccc([N+](=O)[O-])o1", "note": "(stereo not given) [furaltadone] (10 µM)", "morphology score": 0.0402},
      {"smiles": "COc1cn(-c2ccc(-n3cccn3)cc2F)nc(-c2ccnn2-c2ccccc2)c1=O", "note": "(10 µM)", "morphology score": 0.0337},
      {"smiles": "Fc1ccc(C(OCCN2CCN(C/C=C/c3ccccc3)CC2)c2ccc(F)cc2)cc1", "note": "(10 µM)", "morphology score": 0.456},
      {"smiles": "CC(=O)N1CCN(CCOc2ccc(C3CCN(C4=Nn5c(nnc5C(F)(F)F)CC4)CC3)cc2)CC1", "note": "(0.833333 µM)", "morphology score": 0.0218},
      {"smiles": "Cc1ccccc1NC(=O)Nc1ccc(CC(=O)N(C)[C@@H](CC(C)C)C(=O)NCC[C@H](NC(=O)[C@@H]2CCCN2S(=O)(=O)c2cc(Cl)cc(Cl)c2)C(=O)O)cc1", "note": "(10 µM)", "morphology score": 0.157},
      {"smiles": "Nc1ncnc2c1ncn2[C@@H]1O[C@@H]2COP(=O)(O)O[C@H]2[C@H]1O", "note": "[cyclic-AMP] (10 µM)", "morphology score": 0.255},
      {"smiles": "COc1cc(C(=O)N(CC[C@H]2CCCN2C)C/C(C)=C/c2ccccc2F)cc(OC)c1OC", "note": "(racemic) (10 µM)", "morphology score": 0.055},
      {"smiles": "FC(F)(F)c1ccccc1-c1cc(C(F)(F)F)c2[nH]c(C3=NOC4(CCCCC4)C3)nc2c1", "note": "(10 µM)", "morphology score": -0.000445},
      {"smiles": "N#Cc1cccc(-c2c[nH]c3ncnc(N4CCOCC4)c23)c1", "note": "(10 µM)", "morphology score": 0.304},
      {"smiles": "Cc1occc(=O)c1[O-].Cc1occc(=O)c1[O-].[O]=[V+2]", "note": "[bis(maltolato)oxovanadium(IV)] (10 µM)", "morphology score": -0.461},
      {"smiles": "CCc1nc(C(N)=O)c(Nc2ccc(N3CCC(N4CCN(C)CC4)CC3)c(OC)c2)nc1NC1CCOCC1", "note": "[gilteritinib] (0.833333 µM)", "morphology score": 0.272},
      {"smiles": "OCCNC1CCCc2c1[nH]c1ccc(-c3ccccc3)cc21", "note": "(stereo not given) [casin] (0.833333 µM)", "morphology score": 0.105},
      {"smiles": "COc1ccc(CCNCc2ccc(OCc3ccc(Cl)nc3)c(OC)c2)cc1OC", "note": "(10 µM)", "morphology score": 0.078},
      {"smiles": "CCCCCCCCCCCCCCCCCC(=O)OC[C@@H](O)[C@H]1OC[C@H](O)[C@H]1O", "note": "[sorbitan-monostearate] (10 µM)", "morphology score": 0.0535}
    ]}
  ]
}
